Assay: qHTS profiling of inhibitors of Plasmodium falciparum (HB3) proliferation (acoustic dispense)
Conditions: P. falciparum HB3 in erythrocytes, SYBR Green, 72 h; at 49.8 µM (top of the series) unless noted

SMILES | activity (normalised, proliferation)
CN(C)c1ccc2nc3ccc(=[N+](C)C)cc-3sc2c1 | 19.1%
CO[C@H]1C=CC=C(C)C(=O)NC2=CC(=O)C(NCCN(C)C)=C(C[C@@H](C)C[C@H](OC)[C@@H](O)[C@@H](C)C=C(C)[C@@H]1OC(N)=O)C2=O | -0.262%
CCN(CC)CCNC(=O)c1c(C)[nH]c(C=C2C(=O)Nc3ccc(F)cc32)c1C | 0.208% [at 100 µM]
CCNC(=O)c1noc(-c2cc(C(C)C)c(O)cc2O)c1-c1ccc(CN2CCOCC2)cc1 | 117%
C[C@@H]1CCC2[C@@H](C)[C@@H](O)O[C@@H]3O[C@@]4(C)CC[C@@H]1[C@@]23OO4 (some centres undefined) | -0.43%
COC(=O)c1ccc2c(C(=Nc3ccc(N(C)C(=O)CN4CCN(C)CC4)cc3)c3ccccc3)c(O)[nH]c2c1 | 35.3%
CCC(C=C[C@@H]1OC(=O)C=C[C@H]1C)=C[C@H](C)CC=CC(C)=C[C@@H](C)C(=O)[C@@H](C)[C@H](O)[C@@H](C)CC(C)=CC(=O)O | 105% [at 1.88 µM]
C[C@H]1Cc2c([nH]c3cc(Cl)c(F)cc23)[C@@]2(N1)C(=O)Nc1ccc(Cl)cc12 | -0.548%
CCCCCCCCCCOc1cc2c(=O)c(C(=O)OCC)c[nH]c2cc1OCC | -0.332%
Cn1cc(C2=C(c3c4n(c5ccccc35)CCC(CN)C4)C(=O)NC2=O)c2ccccc21 (centres undefined) | -0.862%
C1CCC(C(CC2CCCCN2)C2CCCCC2)CC1 (centres undefined) | -0.0393%
COc1cc(NCc2ccc3nc(N)nc(N)c3c2C)cc(OC)c1OC | -2.34%
CN[C@@H](C)C(=O)N[C@H]1CCCC[C@H]2CC[C@@H](C(=O)N[C@@H](c3ccccc3)c3cn(CCCCc4ccc(CCCCn5cc([C@@H](NC(=O)[C@@H]6CC[C@@H]7CCCC[C@H](NC(=O)[C@H](C)NC)C(=O)N76)c6ccccc6)nn5)cc4)nn3)N2C1=O | 0.411%
COc1ccc(-c2nc(N3CCOCC3)c3sc(CN(C)c4ncc(C(=O)NO)cn4)cc3n2)cn1 | -1.14%
COc1ccc2cc3[n+](cc2c1OC)CCc1cc2c(cc1-3)OCO2 | -1.06%
COc1ncc(-c2ccc3nccc(-c4ccnnc4)c3c2)cc1NS(=O)(=O)c1ccc(F)cc1F | -1.51%
O=C1c2c(O)ccc(O)c2C(=O)c2c(NCCNCCO)ccc(NCCNCCO)c21 | -5.84%

SMILES | activity (normalised, proliferation)
O=C1c2ccccc2-[n+]2ccc3c([nH]c4ccccc43)c21 | 4.27%
CO[C@H]1O[C@@H]2O[C@@]3(C)CC[C@@H]4[C@@H](C)CC[C@@H]([C@H]1C)[C@@]24OO3 | -0.929%
CN(C)c1ccc(C(=C2C=CC(=[N+](C)C)C=C2)c2ccc(N(C)C)cc2)cc1 | 108%
COc1cc2c(Oc3ccc(NC(=O)C4(C(=O)Nc5ccc(F)cc5)CC4)cc3F)ccnc2cc1OCCCN1CCOCC1 | 17.9%
O[C@H](c1cc(C(F)(F)F)nc2c(C(F)(F)F)cccc12)[C@H]1CCCCN1 | 3.25% [at 23.2 µM]
CC[C@]1(O)C[C@H]2CN(CCC3=c4ccccc4=N[C]3[C@@](C(=O)OC)(c3cc4c(cc3OC)N(C)[C@H]3[C@@](O)(C(N)=O)[C@H](O)[C@]5(CC)C=CCN6CC[C@]43[C@@H]65)C2)C1 | 2.35%
Cn1cc(CNCC2CCN(c3ncc(C(=O)NO)cn3)CC2)c2ccccc21 | -0.786%
COc1cc(C)c2c(Oc3cccc(C(F)(F)F)c3)c(OC)cc(NCCCC(C)N)c2n1 (centres undefined) | -2.19%
Cc1cnc(Nc2ccc(CN3CCOCC3)cc2)nc1Nc1cccc(S(=O)(=O)NC(C)(C)C)c1 | 0.609%
Cn1c(=O)c(-c2c(Cl)cccc2Cl)cc2cnc(Nc3cccc(C(=O)O)c3)nc21 | 16.3%
COc1ccc(-c2ccc3ncc4c(c3c2)n(-c2ccc(N3CCNCC3)c(C(F)(F)F)c2)c(=O)n4C)cn1 | 5.42%
COC(=O)[C@]12CCC(C)(C)C[C@@H]1[C@@H]1C(=O)C=C3[C@@]4(C)C=C(C#N)C(=O)C(C)(C)[C@@H]4CC[C@@]3(C)[C@]1(C)CC2 | 41.4%
C[C@H]1[C@@H](OC(=O)CCC(=O)O)O[C@@H]2O[C@@]3(C)CC[C@@H]4[C@H](C)CC[C@@H]1[C@@]24OO3 | -0.479%
Cc1nc2c(C#N)cccc2n1-c1ccc(C(=O)NC2CC2)s1 | 1.48%
CN[C@@H]1C[C@H]2O[C@@](C)([C@H]1OC)n1c3ccccc3c3c4c(c5c6ccccc6n2c5c31)C(=O)N[C@H]4O | -0.206%
FC(F)c1nc2ccccc2n1-c1nc(N2CCOCC2)nc(N2CCOCC2)n1 | 25.3%
O=C1NC(=O)C(=Cc2ccc3nccc(-c4ccncc4)c3c2)S1 | 0.554%

— PubChem BioAssay AID743366 (National Center for Advancing Translational Sciences (NCATS), 2014)
